Compound activity (PubChem)
ERa SRC1 inh = ERα–SRC-1 coactivator interaction inhibitors, primary screen, biochemical, TR-FRET, ERα LBD, estradiol-bound; Estrogen receptor (Homo sapiens), P03372; TR-FRET ER-alpha LBD / SRC-1 peptide; inhibition, % at 25.6 µM; 1.7% of 86,000 active; AID 629, 2007; in the data active means inhibition above about 50%
MRP1 act = H69AR viability gain despite doxorubicin, primary screen, MRP-1 activator project, H69AR cells, CellTiter-Glo | viability rescue | 0.61% of 140,000 active | AID 799, 2007 | viability increase, % at 10 µM;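 active means viability gain under doxorubicin at or above a set limit, the compound median plus 3 SD, cut at about 4.7% in these data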;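 further: MRP-1 overexpressing cells given doxorubicin 25 µM after compound pretreatment; 18-22 h compound pretreatment then 72 h with doxorubicin before readout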
Smad3 inh = Smad3/FoxH1 peptide binding inhibitors, primary screen, biochemical, TR-FRET; TR-FRET Smad3/Dy647-FoxH1 peptide binding, europium anti-His; AID 630, 2007; inhibition, % at 25 µM; Mothers against decapentaplegic homolog 3 (Homo sapiens), P84022; 0.29% of 88,000 active;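 active means compounds that reduce the energy-transfer binding signal between the protein and its labelled peptide by more than half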
MRP reversal = reversal of MRP1-mediated doxorubicin resistance, primary screen, H69AR cells, doxorubicin co-treatment; H69AR cells + 2 uM doxorubicin, CellTiter-Glo, 72 h; differential viability (reversal), % at 10 µM; AID 602, 2007; 0.04% of 85,000 active;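 active means viability drop by adding the cancer drug above about 55%, with treated viability meeting a 40% cutoff, limit read from the data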;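 further: larger differential means the compound sensitizes cells more to doxorubicin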
ERa coact pot = enhancers of ERα–SRC-1 coactivator binding, primary screen, biochemical, TR-FRET, ERα LBD, low estradiol; Estrogen receptor (Homo sapiens), P03372; 1.3% of 86,000 active; TR-FRET ERalpha-LBD/SRC-Cy5 coactivator binding, 2 h; 100 = basal binding, no effect; coactivator binding (% of control), % at 25.6 µM; in the data active means activity above about 200%;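 further: binding measured in presence of low estradiol as agonist stimulus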
ERb coact inh = inhibitors of ERβ-SRC1 coactivator interaction, primary screen, biochemical, TR-FRET, ERβ LBD, SRC-1 peptide; TR-FRET ER-beta LBD / SRC1-Cy5 peptide binding; receptor agonist-loaded with 1 µM estradiol; inhibition, % at 25.6 µM; 1.3% of 86,000 active; AID 633, 2007;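 active means compounds whose percent inhibition of the receptor-coactivator binding signal exceeds about 50% in the single-dose screen, limit read from the data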
Target sequence (Q92731 whole entry, looked up, the tested form may be a part): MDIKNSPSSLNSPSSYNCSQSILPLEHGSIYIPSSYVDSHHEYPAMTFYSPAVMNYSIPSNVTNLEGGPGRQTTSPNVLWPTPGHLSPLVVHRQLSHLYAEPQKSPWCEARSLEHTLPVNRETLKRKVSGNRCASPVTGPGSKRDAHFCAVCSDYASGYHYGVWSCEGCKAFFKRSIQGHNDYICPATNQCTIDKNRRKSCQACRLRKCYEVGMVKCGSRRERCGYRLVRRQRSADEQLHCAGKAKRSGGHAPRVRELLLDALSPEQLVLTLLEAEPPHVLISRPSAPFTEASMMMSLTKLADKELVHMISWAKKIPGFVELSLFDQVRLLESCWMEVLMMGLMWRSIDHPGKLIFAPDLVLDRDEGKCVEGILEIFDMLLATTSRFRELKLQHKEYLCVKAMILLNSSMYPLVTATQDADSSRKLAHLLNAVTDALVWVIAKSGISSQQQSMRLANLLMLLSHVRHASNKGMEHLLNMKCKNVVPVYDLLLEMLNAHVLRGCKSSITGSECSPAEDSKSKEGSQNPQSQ
Numbers stand for hits; [ ] = dose if it differs, or a comment. Sampled rows, rich in hits. Any-hit rate of the full collection: about 2.8%.

What do the screens show for `CCC(=O)Nc1ccc(S(=O)(=O)Nc2cccnc2)cc1`?
ERa SRC1 inh: inactive; MRP1 act: inactive; Smad3 inh: inactive; MRP reversal: inactive; ERa coact pot: inactive; ERb coact inh: 77[fluorescence artefact?]

Results for O=C(CNC(=O)c1ccco1)OCc1ccc(Cl)cc1 ?
ERa SRC1 inh: inactive; MRP1 act: inactive; Smad3 inh: inactive; MRP reversal: inactive; ERa coact pot: inactive; ERb coact inh: 60

How did CCc1ccc(N2CC(C(=O)Nc3nnc(CC)s3)CC2=O)cc1 (stereo not given) do in these assays?
ERa SRC1 inh: inactive; MRP1 act: inactive; Smad3 inh: inactive; MRP reversal: inactive; ERa coact pot: inactive; ERb coact inh: inactive

What do the screens show for `O=C(Nc1ccc(Cc2ccncc2)cc1)C1CCC(N2C(=O)C3CC=CCC3C2=O)CC1` (stereo not given)?
ERa SRC1 inh: 55.3; MRP1 act: inactive; Smad3 inh: 56.4; MRP reversal: inactive; ERa coact pot: inactive; ERb coact inh: 52.8

How did O=C(Nc1nc2ccccc2n1CCN1CCCC1)c1ccc(Cl)cc1 do in these assays?
ERa SRC1 inh: inactive; MRP1 act: inactive; Smad3 inh: inactive; MRP reversal: inactive; ERa coact pot: inactive; ERb coact inh: inactive

What do the screens show for `Clc1ccc2c(c1)N(CCCN1CCCC13CCCCC3)c1ccccc1S2`?
Smad3 inh: inactive

Results for O=c1c2ccccc2c(C=NC2CCS(=O)(=O)C2)c(O)n1-c1ccccc1 (stereo not given) ?
ERa SRC1 inh: inactive; MRP1 act: inactive; Smad3 inh: inactive; MRP reversal: inactive; ERa coact pot: inactive; ERb coact inh: inactive

What do the screens show for `N#Cc1c(N)oc(-c2ccccc2)c1-c1ccccc1`?
ERa SRC1 inh: inactive; MRP1 act: inactive; Smad3 inh: inactive; MRP reversal: inactive; ERa coact pot: inactive; ERb coact inh: inactive

What do the screens show for `CCC1SC2=NC(C)=C(C(=O)OC)C(c3ccc(C(=O)OC)cc3)N2C1=O` (stereo not given)?
ERa SRC1 inh: inactive; MRP1 act: 4.9; Smad3 inh: inactive; MRP reversal: inactive; ERa coact pot: inactive; ERb coact inh: inactive

What do the screens show for `O=C(NC1CCSC1=O)c1ccc(Cl)cc1` (stereo not given)?
ERa SRC1 inh: inactive; MRP1 act: inactive; Smad3 inh: inactive; MRP reversal: inactive; ERa coact pot: inactive; ERb coact inh: inactive

What do the screens show for `CC1(C)Cc2ccccc2-c2nnc(SCC(=O)Nc3nc4ccccc4s3)n21`?
ERa SRC1 inh: 55.7[fluorescence artefact?]; MRP1 act: inactive; Smad3 inh: inactive; MRP reversal: inactive; ERa coact pot: inactive; ERb coact inh: inactive

How did CC1(C)Cc2c(sc3nnn(Cc4ccc(Cl)cc4)c(=O)c23)CO1 do in these assays?
MRP1 act: 7.4

Results for Cc1ccc(-n2c(Cc3cccn3C)nnc2SCC(=O)NCc2ccc3c(c2)OCO3)cc1 ?
ERa SRC1 inh: inactive; MRP1 act: inactive; Smad3 inh: inactive; MRP reversal: inactive; ERa coact pot: inactive; ERb coact inh: inactive

Results for O=C(NC1CCCC1)C(c1ccsc1)N(CCc1ccccc1)C(=O)Cc1cccs1 (stereo not given) ?
MRP1 act: inactive

How did CCOC(=O)C1=C(C)N=c2s/c(=C\c3ccc(OC(C)=O)cc3)c(=O)n2C1/C=C/c1ccccc1 (stereo not given) do in these assays?
MRP1 act: 6.7

How did Cc1ccc2[nH]c3c(NCc4ccco4)ncnc3c2c1 do in these assays?
ERa SRC1 inh: inactive; MRP1 act: inactive; Smad3 inh: inactive; MRP reversal: inactive; ERa coact pot: inactive; ERb coact inh: inactive

Results for Oc1c(C(c2cccs2)N2CCN(c3ccccc3)CC2)sc2ncnn12 (stereo not given) ?
ERa SRC1 inh: inactive; MRP1 act: 14; Smad3 inh: inactive; MRP reversal: inactive; ERa coact pot: inactive; ERb coact inh: inactive

How did CC(=O)Nc1nc(C)c(Oc2ccc(Cl)cc2Cl)c(=O)[nH]1 do in these assays?
ERa SRC1 inh: inactive; MRP1 act: 32; Smad3 inh: inactive; MRP reversal: inactive; ERa coact pot: inactive; ERb coact inh: inactive

What do the screens show for `O=C(Nc1ccc(Oc2cccnc2)cc1)c1cccc([N+](=O)[O-])c1`?
MRP1 act: inactive

Results for NCc1ccc(C(=O)O)cc1 ?
Smad3 inh: inactive

How did CN(CC1CCCO1)S(=O)(=O)c1ccc(C(=O)Nc2nc3cc4c(cc3s2)OCO4)cc1 (stereo not given) do in these assays?
ERa SRC1 inh: 63[fluorescence artefact?]; Smad3 inh: inactive; MRP reversal: inactive; ERa coact pot: inactive; ERb coact inh: inactive

Results for O=S(=O)(NCCc1csc(-c2cccnc2)n1)c1ccc(Cl)s1 ?
ERa SRC1 inh: 83; MRP1 act: inactive; Smad3 inh: inactive; MRP reversal: inactive; ERa coact pot: inactive; ERb coact inh: inactive

What do the screens show for `Cc1cc(-c2nc3c4c5c(sc4[nH]c(=O)n3n2)CCC5)c(C)o1`?
ERa SRC1 inh: 97[fluorescence artefact?]; MRP1 act: inactive; Smad3 inh: inactive; MRP reversal: inactive; ERa coact pot: inactive; ERb coact inh: 96[fluorescence artefact?]

How did COc1ccc2cc(-c3cc(C(=O)O)c4ccccc4n3)ccc2c1 do in these assays?
MRP1 act: 6.5

How did CC1(C)Cc2c(C#N)c(SCc3ccccc3)nc(N3CCOCC3)c2CO1 do in these assays?
ERa SRC1 inh: inactive; MRP1 act: inactive; Smad3 inh: inactive; MRP reversal: inactive; ERa coact pot: inactive; ERb coact inh: inactive

What do the screens show for `N=c1c(C(=O)NCc2ccc3c(c2)OCO3)cc2c(=O)n3ccccc3nc2n1Cc1cccnc1`?
ERa SRC1 inh: 92[fluorescence artefact?]; MRP1 act: inactive; Smad3 inh: inactive; MRP reversal: inactive; ERa coact pot: inactive; ERb coact inh: 57

What do the screens show for `CCOC(=O)c1c(C)oc2c1c(C=NC1CCS(=O)(=O)C1)c(O)c1ccccc12` (stereo not given)?
ERa SRC1 inh: 69.6; MRP1 act: inactive; Smad3 inh: inactive; MRP reversal: inactive; ERa coact pot: inactive; ERb coact inh: inactive

How did O=C(O)/C=C/C(=O)Nc1ncn[nH]1 do in these assays?
Smad3 inh: inactive

How did Brc1cccc(-c2nc(-c3ccncc3)no2)c1 do in these assays?
ERa SRC1 inh: inactive; MRP1 act: inactive; Smad3 inh: inactive; MRP reversal: inactive; ERa coact pot: inactive; ERb coact inh: inactive

Results for N#CCCN1CCn2c1nc1ccccc12 ?
ERa SRC1 inh: inactive; MRP1 act: inactive; Smad3 inh: inactive; MRP reversal: inactive; ERa coact pot: 200; ERb coact inh: inactive

What do the screens show for `Cc1nn(-c2ccccc2)c2sc(C(=O)OCN3C(=O)c4ccccc4C3=O)cc12`?
ERa SRC1 inh: 60; Smad3 inh: inactive; MRP reversal: inactive; ERa coact pot: inactive; ERb coact inh: inactive

What do the screens show for `COc1cc(/C=N/NC(=O)CCc2c(C)n[nH]c2C)cc(OC)c1OC`?
ERa SRC1 inh: inactive; MRP1 act: inactive; Smad3 inh: inactive; MRP reversal: inactive; ERa coact pot: inactive; ERb coact inh: inactive
